Source: PubChem BioAssay (National Center for Advancing Translational Sciences (NCATS))
In the library only some 2.6% were active in any assay of this set; here they are far more common.
TRPV1 potentiator: enhances activation of the human vanilloid receptor TRPV1; Q8NER1; TRPV1-expressing cells, Fluo-8 calcium influx, capsaicin EC20 potentiation; actives 0.02% (n = 320,000); potentiation, % at 8.33 µM; AID 540277; in the data active means potentiation above about 80%; inconclusive means between about 30% and that limit
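Fluo-8 calcium influx in TRPV1-expressing cells, kinetic read (ex 480/em 520 nm). Compound added and read 3 min for agonist activity, followed by capsaicin at EC20 final and 2 min further read for enhancement.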
TRPV1 ag: human TRPV1 agonism. Q8NER1. TRPV1-expressing cells, Fluo-8 calcium influx, agonist mode. activation, % at 8.33 µM. actives 0.19% (n = 320,000). AID 540275; in the data active means activation above about 80%; inconclusive means between about 30% and that limit
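Fluo-8 calcium influx in TRPV1-expressing cells, kinetic read (ex 480/em 520 nm). Compound added and read 3 min for agonist activity, followed by capsaicin at EC20 final and 2 min further read for enhancement.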
p53 reactivator: restores transcriptional activity of mutant p53. H1299 p53-A138V BP100-luciferase reporter, luminescence, 24 h. Potency, µM (highest dose often 92.2 µM), actives largely listed as activators. actives 0.063% (n = 320,000); further: nearly all actives have a fitted effect of over 45% in size
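H1299 (p53-null), stable ts p53-A138V + BP100-Luc; 1000 cells/well, Opti-MEM/10% FBS; cpd 4 pt, 1:5; 24 h, 37 deg C, 5% CO2; detection reagent 10 min RT; luminescence.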
ClpP mod: qHTS Assay for Activators of ClpP; ATP-dependent Clp protease proteolytic subunit (Bacillus subtilis (strain 168)), P80244; purified B. subtilis ClpP, FRET peptide cleavage, 20 min; Potency, µM (top dose mostly 57.5 µM); actives 1.9% (n = 340,000); AID 651965, 2013; active means well fitted falling curve with a large enough effect; inconclusive means small, poorly fitted or top-dose-only effect; inactive means no such curve, though single readings can be large or run the other way; further: the source files actives as falling curves though it sought activators and does not explain the sign; nearly all actives have a fitted effect of over 65% in size
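FRET quenching reversal measured ClpP activation: 10 microg/mL B. subtilis ClpP at pH 8 with the FRET-FV decapeptide, read at 430 nm after 320 nm excitation. The 20-min minus 0-min signal was scaled between DMSO/no-enzyme wells and ADEP (5.8 microM final).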
hERG WT inh: inhibitors of human wildtype KCNH2 potassium channel. Q12809. U2OS, BacMam KCNH2, thallium flux FluxOr; hits give low values. activity change, % at 1.84 µM. actives 0.37% (n = 340,000). AID 720551;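 active means maximum activity change below -70%; inconclusive means maximum activity change between -70% and -50%; inactive means maximum activity change above -50%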
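U2OS cells transduced with wild-type KCNH2 virus are loaded with FluxOr dye for 45 min, and thallium flux is measured in kinetic reads before and after stimulation buffer. Rate constants are normalized to DMSO controls.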
KCNH2 3.1 block: inhibitors of human KCNH2 3.1 potassium channel isoform; AID 720553; actives 0.95% (n = 340,000); U2OS KCNH2 3.1, thallium flux FluxOr; hits give low values; activity change, % (tested at about 1.8 µM);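 active means maximum activity change below -70%; inconclusive means maximum activity change from -70% to -50%; inactive means maximum activity change above -50%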;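 further: thallium influx rate constant from kinetic fluorescence after stimulation buffer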
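Virally transduced U2OS (3.1 isoform, 4 h infection in dark at RT) → overnight 37 C → FluxOr + Red40 in HBSS/HEPES, 45 min → stimulation buffer, 2 min kinetic read → rate constant vs DMSO controls.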
ClpP inh valid: Bacillus subtilis ClpP inhibition, validated hit | shares compounds with ClpP mod | purified B. subtilis ClpP, FRET-FV substrate cleavage, 20 min | Potency, µM (doses to about 57.5 µM), most hits filed as inhibitors | actives 40% (n = 470) | AID 743245; further: nearly all actives have a fitted effect of over 70% in size
A number is an active result; i = inactive; ? = inconclusive; nt = no result given. Unless noted, the call rests on the fitted dose curve; in most records, active means well fitted curve in the direction sought with a large enough effect; inconclusive means small, poorly fitted or top-dose-only effect, or another doubt; inactive means no such curve, though single readings can be large; an effect the other way counts as inactive or inconclusive.

SMILES	TRPV1 potentiator	TRPV1 ag	p53 reactivator	ClpP mod	hERG WT inh	KCNH2 3.1 block	others
c1cc2c3c(cccc3c1)CC2	nt	nt	nt	i	nt	nt
O=C(c1cc(-c2cccc(Cl)c2)on1)N1CCOCC1	i	?	?	nt	i	i
Cc1cc(OC(=O)c2ccco2)c2c3c(c(=O)oc2c1)CCCC3	i	i	i	22.4µM	i	i
OC(c1cccc(Cl)c1)(c1cccc(Cl)c1)C1CN2CCC1CC2 (centres undefined)	i	i	i	nt	?	-86
CCOc1cc2c(cc1OCC)-n1cccc1C(c1ccc(OC)cc1)NC2 (centres undefined)	i	i	i	nt	i	i
CCN(c1ccccc1)S(=O)(=O)c1ccc(NC(=O)c2cc(=O)c3ccccc3o2)cc1	nt	nt	nt	i	nt	nt
CC(Oc1ccc(Cl)cc1Cl)C(=O)Nc1ccc(S(=O)(=O)Nc2cnc3ccccc3n2)cc1 (centres undefined)	i	i	i	16µM	i	i
C[C@H]1CNC(=O)c2c(C(=O)Nc3cccc(Cl)c3)ncn21	nt	nt	nt	?	i	i
Cc1ccc(NC(=O)N(Cc2ccc3c(c2)OCO3)C2CCN(Cc3ccccc3)CC2)cc1Cl	nt	nt	nt	i	nt	nt
ClCCN(CCCl)c1ccc(/C=C/c2sc3ccccc3[n+]2CCCCI)cc1	nt	nt	nt	i	nt	nt
CCCOC(=O)COc1cc(C)cc2oc(=O)c3c(c12)CCC3	i	i	i	25.1µM	i	i
Cc1ccc(C(=O)N[C@@H](C)CN2C3=NC[C@H](Cc4ccccc4)N3C[C@H]2Cc2ccc(O)cc2)cc1Br	?	i	i	i	-84.8	i
Cc1ccc2c(c1)CC1(CN2C)C(=O)NC(=O)N(CCC2=CCCCC2)C1=O (centres undefined)	i	i	i	15.8µM	i	i
CN1CCN(Cc2cc(=O)n3ccsc3n2)CC1	?	i	i	i	i	-81.1
Cc1ccc(S(=O)(=O)N(C)C/N=C(\N)N[N+](=O)[O-])cc1	i	i	i	nt	i	i
CCOC(=O)C1(c2ccccc2)CCN(CCC(C#N)(c2ccccc2)c2ccccc2)CC1	nt	nt	nt	i	i	-88
Nc1ccc2c(c1)oc1ccccc12	i	i	i	12.6µM	i	i
CCCCC(=O)Nc1c(C(=O)N2CCN(c3ccccc3F)CC2)oc2ccccc12	nt	nt	nt	1.3µM	nt	nt	ClpP inh valid=i
Cc1ccc(Cn2cccc(C(=O)Nc3ccc4c(c3)OCCO4)c2=O)cc1	nt	nt	nt	i	nt	nt
Cc1ccccc1Cn1cccc(C(=O)Nc2cc(Cl)ccc2C#N)c1=O	nt	nt	nt	i	nt	nt
Cc1ccc(Cn2nc(C(=O)Nc3ccc(Br)cc3)cc2C)cc1	i	107.9	?	nt	i	i
COc1ccc(Cn2c(N)c(C(=O)NCc3ccco3)c3nc4ccccc4nc32)cc1OC	i	i	i	32µM	i	i
CC(C)N1CCN(Cc2cccc([N+](=O)[O-])c2)CC1	i	i	i	nt	i	i
O=C(COc1ccc2ccccc2c1)N1CCN(Cc2c[nH]c3ccccc23)CC1	i	i	i	i	i	i
CCC(=Nc1ccc2c(c1)CCC2)c1c(O)n(-c2ccc(OC)cc2)c(=O)[nH]c1=O	i	i	i	i	-104	i
SMILES	TRPV1 potentiator	TRPV1 ag	p53 reactivator	ClpP mod	hERG WT inh	KCNH2 3.1 block	others
O=C(Oc1ccc(Cl)c2ccccc12)N1CCCCC1	i	i	i	28µM	i	i
Cc1ccc(CNc2cc(C)nc3nc(-c4ccc(C)cc4)nn23)cc1	nt	nt	nt	i	nt	nt
Cc1ccc(C2CC(=O)C(C=NCCN3CCN(C(=O)Cc4ccccc4)CC3)=C(O)C2)cc1 (centres undefined)	i	i	i	32µM	i	i
O=C(CN1CCCCC1)c1ccccc1	nt	nt	nt	i	nt	nt
Cc1cc(S(=O)(=O)NCC(C)C)ccc1OCC(=O)N1CCN(Cc2ccccc2)CC1	i	i	i	16µM	i	i
Cc1ccccc1C(=O)Nc1cc(-c2ccc(Cl)cc2)nn1-c1ccccc1	nt	nt	nt	i	nt	nt	ClpP inh valid=i
